This is an account of results in ChEMBL document CHEMBL3988442, “University of Dundee, Small-Polar-MMV Screening Library” (2021).

Common to all, as to design: scale not given: direction of the effect not stated beside the values
Assay [1] addresses Protein translocase subunit SecA (Escherichia coli (strain K12)) (UniProt P10408). Briefly: Assay to Identify E. coli SecA ATPase Inhibitors. The assay is classed as functional. Particulars: 30 µM.
Assay [2] deals with T1, Ubiquitin-activating enzyme e1, putative (Leishmania donovani (strain BPK282A1)) (UniProt E9BSI1).
T1 sequence (whole entry): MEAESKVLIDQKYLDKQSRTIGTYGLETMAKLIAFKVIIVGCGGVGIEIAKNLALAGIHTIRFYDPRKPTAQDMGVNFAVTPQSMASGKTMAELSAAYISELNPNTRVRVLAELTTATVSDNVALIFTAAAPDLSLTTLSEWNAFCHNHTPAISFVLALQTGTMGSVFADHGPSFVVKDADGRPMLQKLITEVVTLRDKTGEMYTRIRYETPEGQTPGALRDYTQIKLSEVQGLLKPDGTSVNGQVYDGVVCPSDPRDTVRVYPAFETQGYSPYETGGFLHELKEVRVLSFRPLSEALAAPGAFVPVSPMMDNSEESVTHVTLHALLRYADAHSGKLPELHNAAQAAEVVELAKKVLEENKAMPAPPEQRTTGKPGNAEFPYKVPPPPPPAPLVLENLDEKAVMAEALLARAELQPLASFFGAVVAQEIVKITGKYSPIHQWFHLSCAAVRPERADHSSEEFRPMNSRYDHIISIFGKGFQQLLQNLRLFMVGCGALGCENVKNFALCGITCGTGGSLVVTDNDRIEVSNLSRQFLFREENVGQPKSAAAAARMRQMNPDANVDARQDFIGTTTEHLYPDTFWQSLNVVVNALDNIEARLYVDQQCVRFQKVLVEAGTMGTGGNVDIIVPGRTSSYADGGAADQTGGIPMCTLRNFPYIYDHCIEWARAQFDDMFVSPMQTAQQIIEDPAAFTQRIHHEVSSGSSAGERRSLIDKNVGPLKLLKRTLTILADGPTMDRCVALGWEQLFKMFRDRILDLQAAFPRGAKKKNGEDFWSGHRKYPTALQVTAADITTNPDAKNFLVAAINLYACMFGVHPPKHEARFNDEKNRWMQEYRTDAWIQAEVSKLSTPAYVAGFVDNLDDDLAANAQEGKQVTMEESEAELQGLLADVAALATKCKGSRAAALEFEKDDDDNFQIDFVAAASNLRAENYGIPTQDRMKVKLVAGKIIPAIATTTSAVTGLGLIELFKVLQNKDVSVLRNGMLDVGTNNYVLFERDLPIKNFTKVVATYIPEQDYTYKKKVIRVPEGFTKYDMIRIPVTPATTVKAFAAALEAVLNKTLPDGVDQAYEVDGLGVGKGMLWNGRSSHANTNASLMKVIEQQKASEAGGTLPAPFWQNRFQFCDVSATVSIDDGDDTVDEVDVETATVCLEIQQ
Briefly: Leishmania donovani Ubiquitin Activating Enzyme (LdE1). The assay is classed as functional. Particulars: 30 µM.

Assay [3] has as its target AMP-activated protein kinase, AMPK (Homo sapiens) (UniProt P54646+O43741+P54619+Q9UGJ0+Q9Y478+Q13131+Q9UGI9). Briefly: AMP-dependent Kinase enzyme assay. An in vitro enzyme assay that detects ADP turnover that is directly proportional to AMPK activity. This uses naive AMPK that is activated during the assay with MK-8722. The class given is functional. As to conditions: 30 µM.

Assay [4] deals with Sialic acid-binding Ig-like lectin 9 (Homo sapiens) (UniProt Q9Y336). Briefly: Hs-Siglec9 ALPHAscreen SOP 20170721. As to conditions: 10 µM. Background: In Alpha technology, singlet oxygen from a donor bead excites a nearby acceptor bead.
For assay [5], the system named is Trypanosoma cruzi. Briefly: Trypanosoma cruzi phosphomannomutase and mannose-1-phosphate guanylyltransferase assay. Particulars: 10 µM. The class given is functional.
Assay [6] has as its target T2, Arginase-2, mitochondrial (Homo sapiens) (UniProt P78540).
T2 sequence (whole entry): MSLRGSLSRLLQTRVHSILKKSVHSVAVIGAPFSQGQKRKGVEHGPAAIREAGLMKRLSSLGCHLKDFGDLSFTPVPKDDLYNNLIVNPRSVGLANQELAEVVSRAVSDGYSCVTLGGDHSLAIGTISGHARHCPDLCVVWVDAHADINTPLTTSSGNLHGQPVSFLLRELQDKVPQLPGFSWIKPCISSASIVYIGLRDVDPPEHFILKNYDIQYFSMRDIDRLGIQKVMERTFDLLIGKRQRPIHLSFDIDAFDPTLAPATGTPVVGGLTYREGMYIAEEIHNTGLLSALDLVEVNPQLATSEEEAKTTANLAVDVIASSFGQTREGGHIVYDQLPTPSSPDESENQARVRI
Briefly: in vitro enzyme assay to detect the production of urea directly proportional to the activity of Arginase II. Note: in the data most compounds retested in dose-response had high values. The class given is functional. Particulars: 33.3 µM.

The target of assay [7] is T3, Proteasome subunit beta (Trypanosoma cruzi) (UniProt O96673).
T3 sequence (whole entry): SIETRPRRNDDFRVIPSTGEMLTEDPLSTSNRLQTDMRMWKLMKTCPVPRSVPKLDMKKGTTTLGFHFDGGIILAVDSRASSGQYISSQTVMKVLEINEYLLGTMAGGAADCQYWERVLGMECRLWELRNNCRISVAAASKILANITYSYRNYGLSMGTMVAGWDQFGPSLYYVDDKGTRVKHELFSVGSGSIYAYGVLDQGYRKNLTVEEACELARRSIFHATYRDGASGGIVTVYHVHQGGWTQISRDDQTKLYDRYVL
Briefly: Trypanosoma cruzi proteasome chymotrypsin-like activity (TcProtChymo) assay. Note: in the data most compounds retested in dose-response had high values. The assay is classed as functional. As to conditions: 9.37 µM.

The species named for assay [8] is Homo sapiens. Briefly: To identify inhibition of the IFN signalling (Jak-Stat) pathway via expression of an eGFP reporter gene under the control of an IFN-stimulated response element (ISRE) containing MxA promoter. The class given is functional. Particulars: 30 µM. In general terms: In a reporter assay the amount or activity of a reporter protein is the signal.

Assay [9] deals with T4, Tyrosyl-tRNA synthetase, putative (Trypanosoma cruzi (strain CL Brener)) (UniProt Q4DSP6).
T4 sequence (whole entry): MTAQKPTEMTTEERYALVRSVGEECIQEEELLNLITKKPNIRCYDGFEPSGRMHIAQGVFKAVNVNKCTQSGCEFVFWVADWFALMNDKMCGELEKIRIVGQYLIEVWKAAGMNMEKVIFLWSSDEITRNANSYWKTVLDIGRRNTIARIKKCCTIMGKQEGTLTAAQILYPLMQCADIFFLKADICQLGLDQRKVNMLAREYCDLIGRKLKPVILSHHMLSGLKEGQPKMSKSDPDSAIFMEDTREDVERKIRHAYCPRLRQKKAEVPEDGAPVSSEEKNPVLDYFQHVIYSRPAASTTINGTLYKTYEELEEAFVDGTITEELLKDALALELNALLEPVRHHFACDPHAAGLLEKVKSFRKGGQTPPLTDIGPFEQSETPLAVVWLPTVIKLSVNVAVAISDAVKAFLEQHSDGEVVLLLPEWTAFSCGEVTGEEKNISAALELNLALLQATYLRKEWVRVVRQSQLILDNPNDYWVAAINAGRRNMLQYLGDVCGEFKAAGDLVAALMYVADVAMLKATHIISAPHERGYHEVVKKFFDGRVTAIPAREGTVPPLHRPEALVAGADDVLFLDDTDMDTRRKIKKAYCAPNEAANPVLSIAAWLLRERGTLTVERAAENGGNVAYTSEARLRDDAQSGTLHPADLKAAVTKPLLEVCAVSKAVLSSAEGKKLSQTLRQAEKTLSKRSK
Briefly: Trypanosoma cruzi tyrosyl tRNA synthetase (TcYRS) _High Tyrosine SOP. Note: in the data most compounds retested in dose-response had high values. The class given is functional. Particulars: 30 µM.

Assay [10] has as its target T4, Tyrosyl-tRNA synthetase, putative (Trypanosoma cruzi (strain CL Brener)). Briefly: Trypanosoma cruzi tyrosyl tRNA synthetase (TcYRS) SOP. The assay is classed as functional. As to conditions: 30 µM.
Assay [11] has as its target Chromo domain-containing protein 1 (Saccharomyces cerevisiae (strain ATCC 204508 / S288c) (Baker's yeast)) (UniProt P32657). Briefly: ScCHD-1 Enzyme Inhibition Assay. Note: in the data most compounds retested in dose-response had high values. The assay is classed as functional. Particulars: 30 µM.

For some assays here: Entries with a potency or affinity are not part of this list.

Sequence of Sialic acid-binding Ig-like lectin 9 (Homo sapiens) (Q9Y336 whole entry): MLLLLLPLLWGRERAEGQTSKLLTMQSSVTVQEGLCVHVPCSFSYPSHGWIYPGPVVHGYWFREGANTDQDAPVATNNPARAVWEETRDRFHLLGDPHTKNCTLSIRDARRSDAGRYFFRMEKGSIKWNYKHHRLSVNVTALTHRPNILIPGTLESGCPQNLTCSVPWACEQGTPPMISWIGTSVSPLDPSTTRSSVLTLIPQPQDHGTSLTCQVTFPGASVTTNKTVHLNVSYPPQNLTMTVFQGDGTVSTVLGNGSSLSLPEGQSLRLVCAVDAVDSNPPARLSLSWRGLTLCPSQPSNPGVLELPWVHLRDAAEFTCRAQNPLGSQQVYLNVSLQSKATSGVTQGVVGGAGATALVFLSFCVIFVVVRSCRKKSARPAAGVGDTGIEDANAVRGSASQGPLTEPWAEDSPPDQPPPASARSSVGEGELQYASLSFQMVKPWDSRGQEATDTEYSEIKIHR
Sequence of Protein translocase subunit SecA (Escherichia coli (strain K12)) (P10408 whole entry): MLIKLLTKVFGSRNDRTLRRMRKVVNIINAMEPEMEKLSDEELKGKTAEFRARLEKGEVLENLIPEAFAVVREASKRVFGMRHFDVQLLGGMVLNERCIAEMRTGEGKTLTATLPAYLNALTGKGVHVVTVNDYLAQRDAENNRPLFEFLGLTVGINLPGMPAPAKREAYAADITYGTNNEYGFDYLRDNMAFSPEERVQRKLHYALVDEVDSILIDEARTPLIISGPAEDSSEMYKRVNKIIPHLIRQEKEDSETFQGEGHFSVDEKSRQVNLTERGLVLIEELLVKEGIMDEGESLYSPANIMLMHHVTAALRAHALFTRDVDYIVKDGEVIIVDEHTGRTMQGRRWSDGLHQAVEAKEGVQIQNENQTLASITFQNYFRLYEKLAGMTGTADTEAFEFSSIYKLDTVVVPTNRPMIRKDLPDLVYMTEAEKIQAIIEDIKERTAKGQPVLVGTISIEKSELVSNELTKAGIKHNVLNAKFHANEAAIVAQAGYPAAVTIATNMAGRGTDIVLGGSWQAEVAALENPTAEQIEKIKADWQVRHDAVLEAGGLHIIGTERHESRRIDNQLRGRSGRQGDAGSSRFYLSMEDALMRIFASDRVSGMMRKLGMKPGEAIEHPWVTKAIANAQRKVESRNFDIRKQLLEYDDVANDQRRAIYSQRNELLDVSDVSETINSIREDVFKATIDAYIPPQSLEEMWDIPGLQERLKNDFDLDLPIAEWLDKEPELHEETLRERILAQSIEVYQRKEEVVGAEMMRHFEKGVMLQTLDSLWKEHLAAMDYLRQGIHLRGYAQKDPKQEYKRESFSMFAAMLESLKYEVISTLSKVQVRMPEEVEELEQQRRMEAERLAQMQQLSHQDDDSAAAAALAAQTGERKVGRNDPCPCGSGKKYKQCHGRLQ
Sequence of Chromo domain-containing protein 1 (Saccharomyces cerevisiae (strain ATCC 204508 / S288c) (Baker's yeast)) (P32657 whole entry, the tested form may be a part): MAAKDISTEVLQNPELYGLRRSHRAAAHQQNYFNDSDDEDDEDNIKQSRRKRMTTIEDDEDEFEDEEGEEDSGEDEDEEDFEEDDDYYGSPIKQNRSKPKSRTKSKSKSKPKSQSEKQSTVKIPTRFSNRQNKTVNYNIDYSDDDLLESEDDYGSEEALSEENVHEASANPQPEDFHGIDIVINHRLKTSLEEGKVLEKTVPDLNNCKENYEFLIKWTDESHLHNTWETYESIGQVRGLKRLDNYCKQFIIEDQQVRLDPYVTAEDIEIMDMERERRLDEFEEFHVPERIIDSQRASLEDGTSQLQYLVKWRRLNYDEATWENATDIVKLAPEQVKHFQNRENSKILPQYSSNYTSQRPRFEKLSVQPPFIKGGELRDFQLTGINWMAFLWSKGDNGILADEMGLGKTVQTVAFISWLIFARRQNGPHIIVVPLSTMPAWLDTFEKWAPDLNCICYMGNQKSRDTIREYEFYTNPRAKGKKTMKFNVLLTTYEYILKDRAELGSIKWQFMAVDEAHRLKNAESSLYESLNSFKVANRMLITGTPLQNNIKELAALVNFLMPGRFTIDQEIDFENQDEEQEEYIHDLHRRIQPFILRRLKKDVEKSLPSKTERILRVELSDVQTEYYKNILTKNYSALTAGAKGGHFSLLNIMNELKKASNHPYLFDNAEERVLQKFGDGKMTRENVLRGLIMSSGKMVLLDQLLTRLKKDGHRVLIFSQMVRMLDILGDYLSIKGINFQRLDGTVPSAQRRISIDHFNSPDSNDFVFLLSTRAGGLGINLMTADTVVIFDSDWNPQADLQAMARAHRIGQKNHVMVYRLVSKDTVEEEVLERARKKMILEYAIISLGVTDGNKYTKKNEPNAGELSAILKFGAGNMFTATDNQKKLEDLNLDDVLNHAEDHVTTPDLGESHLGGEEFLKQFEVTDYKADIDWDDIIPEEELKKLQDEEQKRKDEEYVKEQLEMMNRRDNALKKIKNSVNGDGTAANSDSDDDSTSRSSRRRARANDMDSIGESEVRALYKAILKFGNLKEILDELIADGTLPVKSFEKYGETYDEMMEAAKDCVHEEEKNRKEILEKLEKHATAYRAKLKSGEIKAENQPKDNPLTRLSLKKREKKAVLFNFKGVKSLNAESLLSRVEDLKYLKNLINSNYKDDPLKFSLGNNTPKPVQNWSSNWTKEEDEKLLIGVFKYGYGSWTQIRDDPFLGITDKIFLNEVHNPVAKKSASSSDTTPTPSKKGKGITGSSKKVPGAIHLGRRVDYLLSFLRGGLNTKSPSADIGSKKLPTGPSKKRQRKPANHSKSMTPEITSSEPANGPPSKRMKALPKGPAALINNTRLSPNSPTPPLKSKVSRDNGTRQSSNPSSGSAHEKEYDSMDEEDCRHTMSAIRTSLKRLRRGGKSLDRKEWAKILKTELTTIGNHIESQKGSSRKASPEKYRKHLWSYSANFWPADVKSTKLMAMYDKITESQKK

On to `CCc1nnc2n1CCN(C(=O)COCCc1ccccc1)C2`, for which the Percent Effect in assay [1] was -5.81%; in [2], 15.8%; in assay [3] it was -4.37%; in assay [4], 7.1%; in assay [5] it was -2.71%; in assay [6], 1.8%. In addition, the Percent Effect in assay [7] is 1.78%; in assay [8], -1.11%; in [9], 3.45%; in assay [10], 13.6%; in assay [11], -2.89%.
In the case of `CCn1ncc2c1CCCC2NCc1ccc(OC)c(C)c1` (stereo not given), the Percent Effect in assay [1] is -7.95%; in [2] it was 12.7%; in [3], -10.6%; in assay [4] it was 11.1%; in assay [5], 7.08%; in assay [6], -3.42%. The Percent Effect in assay [7] was 1.23%; in [8], 0.115%; in assay [9], 4.43%; in assay [10], 16.5%; in assay [11], -6.17%.
Consider `COc1ccc(-n2ccc(C(=O)NCCN3CCCCC3C)n2)cc1` (stereo not given), for which the Percent Effect in assay [1] was -5.51%; in [2] it was -8.11%; in assay [3], -13.2%; in [4], 18.1%; in assay [5], 4.62%; in assay [6], -6.01%. In addition, the Percent Effect was 1.62% in assay [7]; -11.9% in [8]; 1.48% in assay [9]; 16.1% in [10]; -12.9% in assay [11].
Turning to `Cc1nn(C)c(C)c1CC(=O)N1CCC(N(C)c2cccnn2)CC1`, the Percent Effect in assay [1] is 0.112%; in assay [2], 15.8%; in assay [3], 0.809%; in [4], -2.31%; in assay [5], -2.82%; in [6] it was 4.98%. In addition, the Percent Effect is 10.5% in [7]; 42.1% in [8]; 3.43% in [9]; 4.88% in [10]; -9.53% in [11].
`Cc1ccc(NC2CCN(C(=O)COCC(F)(F)F)CC2)nn1`: the Percent Effect in [1] was -6.28%; in assay [2] it was 6.33%; in [3], -2.75%; in [4], 3.15%; in assay [5], -1.95%; in assay [6], -2.37%. In addition, the Percent Effect in [7] is 10.1%; in [8] it was 12.1%; in [9], 2.08%; in [10], 2.53%; in [11], 3.78%.
Turning to `CCn1c(Cn2cncn2)nnc1C1CCN(Cc2ccncc2)CC1`, the Percent Effect in assay [1] was -5.1%; in assay [2] it was 5.41%; in [3], -3.24%; in assay [4], 1.13%; in assay [5], -0.489%; in assay [6] it was 2.73%. The Percent Effect in assay [7] is 4.72%; in assay [8], -4.54%; in assay [9], 9.68%; in assay [10] it was 21%; in assay [11], -2.94%.
For `Cc1cccc(-c2nc(C)nn2CC(=O)NC2CCCC2)c1`, the Percent Effect in [1] was -5.38%; in assay [2], 23.4%; in [3], -6.06%; in [4], 8.2%; in [5], 6.93%; in assay [6] it was 3.2%. The Percent Effect in [7] was 18.6%; in assay [8], 5.48%; in assay [9], 9.71%; in assay [10], 26.8%; in assay [11], -9.1%.
With `Cc1cc(C)c(CNC(=O)NCC2CCCO2)c(=O)[nH]1` (stereo not given), the Percent Effect is -9.94% in [1]; 2.63% in assay [2]; 3.27% in assay [3]; 0.242% in assay [4]; -5.64% in assay [5]; -2.3% in assay [6]. The Percent Effect in [7] was -2.17%; in assay [8], 19.5%; in assay [9], -3.43%; in assay [10], -2.44%; in assay [11], 2.35%.
With `O=C(c1ccccc1N1CCOCC1)N1CCCC(n2cccn2)C1` (stereo not given), the Percent Effect in assay [1] was -5.13%; in [2] it was 2.7%; in [3] it was -10.8%; in [4], 3.15%; in assay [5], -1.98%; in assay [6] it was -0.802%. In addition, the Percent Effect in assay [7] was 3.06%; in [8], 12.4%; in assay [9] it was 5.42%; in assay [10] it was 13.6%; in [11] it was -3.66%.
Consider `Cc1nc(CN2CCN(CC(=O)Nc3c(C)cccc3C)CC2)no1`, for which the Percent Effect is -3.96% in assay [1]; 10.4% in assay [2]; -0.791% in assay [3]; -7.52% in [4]; 5.58% in assay [5]; 1.9% in assay [6]. Moreover, the Percent Effect in assay [7] is 15%; in [8] it was -5.46%; in assay [9], 7.62%; in assay [10], 18.8%; in [11], -17.5%.
